# Screens as filed in PubChem BioAssay.
# Most compounds without a hit are left out; they make up all but 21% or so of the library.
# Pf growth 96h: P. falciparum growth inhibition at 96 hour, primary screen for plastid delayed-death inhibitors; P. falciparum luciferase reporter growth, 96 h; Potency, µM (series often up to 28.7 µM), for the others: at the top dose activity change, negative = inhibition, actives largely listed as inhibitors; 320,000 compounds, 6.9% hits; AID 504834; active = well fitted inhibition curve with a large enough effect; inconclusive = small, poorly fitted or top-dose-only effect, or another doubt; inactive = no such curve, though single readings can be large or run the other way; note: potency is the fitted concentration of half-maximal effect; % is set by controls: 0 for no effect and ±100 for the full control effect
#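 Plates of compound plus infected erythrocytes (2% hematocrit, 0.05% parasitemia final) incubate 96 hours, 37 C, 5% CO2. Detection reagent added; reduced luminescence from the parasites' luciferase reporter flags inhibition.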
# Cycloheximide cs: affects cycloheximide protein synthesis inhibition readout, counter-screen | cell reporter, cycloheximide protein synthesis inhibition counterscreen | max response, % | 300,000 compounds, 12% hits; in the data active = max response mostly above about 13%, no sharp cut-off; inactive = mostly below about 14%; note: read at 38.3 µM for the half of the compounds with a filed dose; 0% is about no effect
# Shiga toxin inh: blocks Shiga toxin action in Vero cells. Vero cells, Shiga toxin protein synthesis inhibition reporter. inhibition, % at 38.7 µM. 290,000 compounds, 9.2% hits. AID 2315; in the data active = inhibition mostly above about 28%, no sharp cut-off; inactive = mostly below about 43%; note: 0% is about no effect
# NS1 inh: inhibitors of influenza NS1 protein function | AID 2326 | 270,000 compounds, 0.4% hits | Potency, µM (series often up to 46.1 µM), for inactives: at the highest dose activity, positive = more growth; note: potency is the fitted concentration of half-maximal effect; actives are rising curves; nearly all actives have a fitted effect of over 50% in size
#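 Read-out: OD600 growth recovery of NS1-expressing budding yeast. Cells grown overnight at 30C in -URA glucose medium, washed, resuspended and diluted 1:100 in 2% galactose assay medium, pH 6.0. Same strain lacking NS1 served as positive control.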
# Pf growth 48h: inhibits P. falciparum growth in the first generation, 48 h; 310,000 compounds, 5.9% hits; Potency, µM (highest dose often 28.7 µM), for inactives: at the highest dose activity change, negative = inhibition, actives largely listed as inhibitors; P. falciparum luciferase growth in erythrocytes, 48 h; active = well fitted inhibition curve with a large enough effect; inconclusive = small, poorly fitted or top-dose-only effect, or another doubt; inactive = no such curve, though single readings can be large or run the other way; note: potency is the fitted concentration of half-maximal effect; % is set by controls: 0 for no effect and ±100 for the full control effect
#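 Erythrocytes infected with P. falciparum carrying an integrated firefly luciferase reporter (2% hematocrit, 0.1% parasitemia final) were exposed to compounds in RPMI 1640 with 0.5% Albumax at 37 C, 5% CO2. Growth inhibition was scored as reduced luminescence.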
# SARS PLpro yeast: SARS-CoV PLP inhibition in yeast; S. cerevisiae expressing SARS-CoV PLpro, growth rescue; Potency, µM (titrated, usually from 32.9 µM), for inactives: at the highest dose activity, positive = growth rescue, usual class: activators; 330,000 compounds, 0.19% hits; AID 485353; note: potency is the fitted concentration of half-maximal effect; 0% is about no effect; nearly all actives have a fitted effect of over 55% in size
# Starred values were filed as active, the others as inactive; i = inactive; ? = inconclusive; nt = no result shown; + = active, no number. Unless noted, calls come from the whole dose curve.
SMILES,Pf growth 96h,Cycloheximide cs,Shiga toxin inh,NS1 inh,Pf growth 48h,SARS PLpro yeast
CCOc1ccccc1N1CCN(C(=O)c2cc(S(=O)(=O)N3CCCCC3)ccc2C)CC1,?,nt,nt,nt,?,0.1%
COc1ccc(NC(=O)Nc2ccc(F)c(Cl)c2)cc1,-29.1%,64.9*,90.5*,nt,63.7%,-1.1%
CCN=C1S/C(=C\c2ccc(-c3cccc(C(=O)O)c3)o2)C(=O)N1CC,-29.1%,83.2*,+,nt,i,-0.9%
C[C@@H]1CCC[C@]2(C)CCCC[C@@]12O,nt,-2.9,-5.1,nt,nt,nt
O=C1C[C@@H](c2ccccc2Cl)N1S(=O)(=O)c1ccccc1[N+](=O)[O-],nt,-10.6,2.0,nt,nt,nt
CCOc1ccc(NC(=NCc2ccc3c(c2)OCO3)SC2CC(=O)N(c3ccc(OCC)cc3)C2=O)cc1 (configuration not stated),3.7µM*,63.2*,+,9.4%,?,?
CC(NC(=O)C1CCN(S(=O)(=O)N2CCC3(CC2)OCCO3)CC1)c1ccccc1 (configuration not stated),0.0%,-2.3,-4.1,nt,1.8%,-4.5%
COC(=O)[C@@H]1[C@@H]2C[C@H]3c4[nH]c5cc(OC)ccc5c4CCN3C[C@@H]2C[C@H](OC(=O)/C=C\c2cc(OC)c(OC)c(OC)c2)[C@H]1OC,?,nt,nt,nt,5.1µM*,nt
COc1ccc(-c2cc3cc(OC)c(OC)cc3cn2)cc1,nt,nt,nt,nt,nt,-5.2%
Cc1ccc(S(=O)(=O)N2CCC(C(=O)NC3CC3)CC2)cc1,5.3%,-4.1,-8.0,3.8%,2.33µM*,0.7%
CCC1Oc2ccc(C)cc2N(CC(=O)NCCN2CCCCCC2)C1=O (configuration not stated),0.0%,-3.5,-12.1,-6.5%,-7.7%,-13.8%
O=C(Nc1ccc(Cl)cc1)Nc1ccc(Cl)c(Cl)c1,2.69µM*,nt,nt,nt,2.33µM*,-15.0%
CSc1nc(N)nc2c1ncn2CC(=O)NCC1CCCO1 (configuration not stated),nt,nt,nt,nt,nt,4.6%
COc1ccc(-c2c(C#Cc3ccsc3)c3cc(-c4ccc5[nH]ccc5c4)ccc3n2C)cc1,?,nt,nt,nt,?,2.6%
Cc1c(NC(=O)c2cccc(NC(=O)COc3ccccc3C#N)c2)c(=O)n(-c2ccccc2)n1C,-7.1%,nt,nt,nt,?,2.0%
Cc1ccc(-c2nnn3c2nc(NC(C)C)c2ccccc23)cc1,15.8%,13.6*,19.7,-8.4%,?,-0.1%
O=C(c1ccc(Cl)c(S(=O)(=O)N2CCCCCC2)c1)N1CCCCC1,6.3%,16.6*,38.9*,11.8%,?,5.2%
C#Cc1ccc([C@H]2C=C(C(=O)NCc3ccccc3)O[C@@H](OCC)[C@@H]2CCCO)cc1,?,1.2,-8.8,0.5%,?,-0.4%
O=C(Nc1cccnc1)Nc1ccc(F)c(Cl)c1,17.5%,14.5*,26.0,nt,?,-7.3%
CC(=O)OC/C=C(C)/C=C/C=C(C)/C=C/C1=C(C)CCCC1(C)C,nt,13.8,4.8,nt,nt,nt
CC(C)CN1C(=O)NC(NC(=O)c2cccs2)(C(F)(F)F)C1=O (configuration not stated),15.4%,-2.5,16.0,-2.4%,2.33µM*,-5.3%
Cc1cnc(NC(=O)C2(c3ccccc3)CC2)s1,24.9%,20.0*,74.0*,-0.3%,0.0%,4.6%
CC(=O)Nc1ccc(NC(=O)C(C)OC(=O)/C=C/c2cccs2)cc1 (configuration not stated),6.6%,4.5,-4.5,nt,26.4%,0.2%
O=C(NC1CCCCCC1)C1CCN(S(=O)(=O)c2ccccc2)CC1,2.94µM*,0.3,-8.1,-4.4%,-1.0%,1.2%
CCCCCCOC(=O)C1=C(C)NC(=O)NC1c1ccc2c(c1)OCO2 (configuration not stated),?,-1.0,-5.4,?,18.1%,4.9%
CCCN(C(=O)c1cc2c(s1)CCC2)c1c(N)n(Cc2ccccc2)c(=O)[nH]c1=O,10.3%,-1.6,-3.5,1.0%,58.2%,0.0%
CC(Oc1ccc(Cl)cc1)c1ccc(C#N)c(=O)[nH]1 (configuration not stated),27.9%,9.5,-11.7,nt,-10.1%,-0.9%
c1ccc(CCc2nc3ccccc3[nH]2)cc1,5.86µM*,40.8*,78.2*,-3.2%,83.3%,0.5%
O=C(COc1ccc(S(=O)(=O)N2CCCCC2)cc1)Nc1ccccc1F,8.5%,0.9,-1.6,6.4%,11.7µM*,4.1%
